For assay [1], the target named is Lysosomal acid glucosylceramidase (Homo sapiens) (UniProt P04062). The assay is described as follows: Glucocerebrosidase-p2 (AID 348; in the data active means potency below about 10 µM; further: potency means the concentration at half of the fitted maximal effect). The following applies: purified GBA, blue fluorogenic substrate, 40 min. In short, it runs like this:
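Normal human glucocerebrosidase (0.2 nM) with blue fluorogenic substrate (80 uM final) in citrate/phosphate pH 5.9 with 10mM sodium taurocholate, 0.01% tween-20; 40 min RT, NaOH/glycine stop; fluorescence Ex 365/Em 440; AC50 from a titration from 0.6 nM upwards.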

A short description of assay [2]: AP1 Signaling Pathway (AID 357; active means well fitted curve in either direction with a large enough effect, not every such curve was filed as active;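 further: ME-180 reporter cells stimulated with EGF at its EC50 level; on the % scale 0 is the no-effect control and ±100 the full control effect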). The following applies: ME-180 AP-1-bla reporter, EGF-induced, beta-lactamase ratio, 5 h; at 7.69 µM (top of the series) unless noted. In short, it runs like this:
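Beta-lactamase reporter under AP-1 response element, ME-180 background. Stimulus: EC50 EGF. Compound exposure 5 h, 37 °C. Detection: CCF4, 2.5 h RT, 460/530 nm. Values: AC50 from titration.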

The nature of assay [3]: NFAT Signaling Pathway (AID 444; active means well fitted curve in either direction with a large enough effect, not every such curve was filed as active;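 further: carbachol stimulus at about its EC50 of 1 µM final; on the % scale 0 is the no-effect control and ±100 the full control effect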). The following applies: Jurkat NFAT-bla M1, carbachol, beta-lactamase ratio, 5 h; at 7.69 µM (top of the series) unless noted. The gist of the method: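 Read-out: CCF4 FRET ratio (460 nm/530 nm) after 1 h RT dye loading, used for %activity and AC50 from titration series. Cells: Jurkat NFAT-β-lactamase/M1 line, treated with compound plus 1 uM carbachol for 5 h, 37 °C.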

Assay [4] can be described thus: Stat Signaling Pathway (AID 446; active means well fitted curve in either direction with a large enough effect, not every such curve was filed as active;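 further: ME-180 cervical cancer cells given 40 pM IL-6 alongside compound; SIE-controlled beta-lactamase reporter measured as 460/530 nm FRET emission ratio; on the % scale 0 is the no-effect control and ±100 the full control effect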). The following applies: ME-180 SIE beta-lactamase reporter, IL-6 stimulated, 5 h; at 7.69 µM (top of the series) unless noted. The gist of the method: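 FRET read-out (405 nm excitation, 460/530 nm emission) of a beta-lactamase reporter under a STAT-inducible element in ME-180 cervical carcinoma cells. Cells with compound receive 40 pM IL-6 for 5 h. Values are normalised to AC90 stimulation and AC90 JAK-inhibitor controls.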

In assay [5] the target is Glucocorticoid receptor (Homo sapiens) (UniProt P04150). Briefly: GR-GFP Redistribution (AID 450;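 active means compounds whose dose series gives a full or clear partial fitted curve of increased nuclear translocation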; further: potency means the concentration at half of the fitted maximal effect). The following applies: U2OS GR-GFP nuclear translocation, laser cytometry, 2 h.
Chain of Glucocorticoid receptor (Homo sapiens) (P04150 whole entry, looked up): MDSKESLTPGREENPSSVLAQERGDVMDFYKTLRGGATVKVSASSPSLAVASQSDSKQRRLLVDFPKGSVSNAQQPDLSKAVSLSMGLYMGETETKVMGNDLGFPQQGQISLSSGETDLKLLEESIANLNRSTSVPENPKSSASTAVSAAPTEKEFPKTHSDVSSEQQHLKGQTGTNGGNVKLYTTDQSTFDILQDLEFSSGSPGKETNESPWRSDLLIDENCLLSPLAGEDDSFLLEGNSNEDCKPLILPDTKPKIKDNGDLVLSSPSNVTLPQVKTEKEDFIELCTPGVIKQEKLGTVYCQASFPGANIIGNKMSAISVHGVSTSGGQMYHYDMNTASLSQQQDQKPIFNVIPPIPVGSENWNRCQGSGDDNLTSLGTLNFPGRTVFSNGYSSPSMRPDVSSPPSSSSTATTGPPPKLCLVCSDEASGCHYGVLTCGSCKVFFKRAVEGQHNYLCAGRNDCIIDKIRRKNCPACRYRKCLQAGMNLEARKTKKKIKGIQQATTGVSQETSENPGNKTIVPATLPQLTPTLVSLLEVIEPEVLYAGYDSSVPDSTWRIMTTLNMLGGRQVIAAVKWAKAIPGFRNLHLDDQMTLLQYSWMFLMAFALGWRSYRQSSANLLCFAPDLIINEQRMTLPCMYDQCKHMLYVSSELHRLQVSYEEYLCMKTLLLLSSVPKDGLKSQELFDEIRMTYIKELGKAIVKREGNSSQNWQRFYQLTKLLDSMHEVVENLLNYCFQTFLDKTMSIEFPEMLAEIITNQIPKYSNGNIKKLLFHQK
For assay [6] the target is unchanged. The assay is described as follows: GR-EFC Redistribution (AID 451; calls by dose curve; further: potency means the concentration at half of the fitted maximal effect). The following applies: CHO-K1 GR-EFC translocation, beta-gal luminescence, 2 h. In short, it runs like this:
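Translocation of GR-ED fusion to nuclear EA restores b-gal, read by luminescence after 1 h room-temperature detection. Engineered CHO-K1 biosensor cells, 1,000/well, exposed 2 h at 37 C to titrations up to 46 uM final.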

Assay [7] addresses Mitogen-activated protein kinase 10 (Mus musculus) (UniProt Q61831). Briefly: JNK3 AlphaScreen Assay (AID 530; active means well fitted curve in either direction with a large enough effect, not every such curve was filed as active;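 further: kinase came from lysate of stimulated human HepG2 cells; signal reports phosphorylation of biotinylated GST-cJun 1-79 at Ser73 with 10 µM ATP; on the % scale 0 is the no-effect control and ±100 the full control effect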). The following applies: JNK3 lysate, c-Jun phosphorylation; series mostly up to 57.1 µM. In short, it runs like this: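 Kinase buffer: 20 mM Tris-HCl pH 7.6, 10 mM MgCl2, 1 mM DTT, 0.1 mM Na3VO4, 0.01% Tween-20; ATP 10 uM. Substrate biotin-GST-cJun(1-79), enzyme from activated HepG2 lysates. Detection by Ser73 phospho-antibody AlphaScreen.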

Assay [8] concerns the target 3',5'-cyclic-AMP phosphodiesterase 4B (Homo sapiens) (UniProt Q07343). Briefly: qHTS Assay for Inhibitors of PDE-IV (AID 607; active means well fitted activation curve with a large enough effect in the main read-out, with a control signal flat, not every such curve was filed as active; further: % of control where 0% means no effect). The following applies: HEK293 ACTOne CNG channel cells, membrane potential fluorescence; series mostly up to 22.9 µM. In short, it runs like this: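 Cell-based read-out of cAMP via a modified cyclic nucleotide-gated channel and membrane potential dye (535/590 nm) in HEK293 cells expressing PDE4 endogenously. Compounds tested up to 22.9 uM final; 100 uM RO 20-1724 reference.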

Assay [9] addresses Dual specificity protein kinase CLK4 (Homo sapiens) (UniProt Q9HAZ1). The assay is described as follows: qHTS Assay for Inhibitors of CDC-like Kinase 4 (Kinase-Glo Assay) (AID 1770). Further: nearly all actives have a fitted effect of over 65% in size. Further: potency means the concentration at half of the fitted maximal effect. The following applies: recombinant Clk4, Kinase-Glo ATP depletion luminescence; series mostly up to 66.7 µM. In short, it runs like this: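 Recombinant human Clk4 (25 nM) phosphorylated RS repeat peptide (100 uM) with 1 uM ATP in Tris pH 7.5/MgCl2/EGTA/DTT/Triton buffer for 4.5 h at room temperature. Residual ATP was quantified by Kinase-Glo luciferase luminescence.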

For assay [10] the target is unchanged. Briefly: qHTS Assay for Inhibitors of CDC-like Kinase 4 (ADP-FP Assay) (AID 1795). Further: nearly all actives have a fitted effect of over 60% in size. Further: potency means the concentration at half of the fitted maximal effect. The following applies: Transcreener ADP fluorescence polarization; series mostly up to 50 µM. The gist of the method: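 Recombinant human Clk4 (6.25 nM) phosphorylated RS repeat peptide (100 uM) with 1 uM ATP in Tris pH 7.5/MgCl2/EGTA/DTT/Triton buffer for one hour. ADP was quantified by Transcreener competitive fluorescence polarization against an ADP calibration curve.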

Assay [11] concerns the target Ubiquitin carboxyl-terminal hydrolase 1 (Homo sapiens) (UniProt O94782). The assay is described as follows: Inhibitors of USP1/UAF1: Pilot qHTS (AID 504865).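 Further: rhodamine fluorescence freed from ubiquitin-rhodamine substrate followed over time; top concentration of the series differs between compounds; on the % scale 0 is the no-effect control and ±100 the full control effect; nearly all actives have a fitted effect of over 35% in size.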 The following applies: purified USP1/UAF1, Ub-rhodamine cleavage fluorescence; series mostly up to 54.9 µM. In short, it runs like this:
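USP1/UAF1 complex (1nM) preincubated with compound 15 min at room temperature, then Ub-Rho substrate (150nM final) added. Fluorescence read kinetically at 480/540 nm, 6 reads every 60 seconds. Buffer: 50mM HEPES pH 7.8, 0.5mM EDTA, 0.1 mg/ml BSA, 1mM TCEP, 0.01% Tween-20.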

Assay [12] is described as follows: Primary qHTS for small molecule stabilizers of the endoplasmic reticulum resident proteome: Secreted ER Calcium Modulated Protein (SERCaMP) assay (AID 1508630). Further: on the % scale 0 is the no-effect control and ±100 the full control effect. The following applies: SH-SY5Y GLuc-SERCaMP (Gaussia luciferase released on ER calcium loss) secretion, thapsigargin, luminescence; series mostly up to 38.4 µM. The gist of the method: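 The SH-SY5Y reporter protocol was run at 3 concentrations up to 38.3 uM (primary) or 11 concentrations (follow-up): 16 h compound, 100 nM thapsigargin for 4 h, then extracellular luciferase luminescence.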

Assay [13] concerns the target Cytochrome P450 1A2 (Homo sapiens) (UniProt P05177). Briefly: p450-cyp1a2 (AID 410; calls by dose curve; further: potency means the concentration at half of the fitted maximal effect). The following applies: recombinant CYP1A2, luciferin-ME demethylation, luminescence; series mostly up to 57 µM. The gist of the method:
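Read-out is luminescence from luciferin produced by CYP1A2 demethylation of Luciferin-ME (100uM, at Km). Detection reagent stopped the 60 min NADPH-dependent reaction; signals were normalized to 57 uM furafylline.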

Assay [14] can be described thus: qHTS Assay for Identification of Small Molecule Agonists for Hypoxia Response Element Signaling Pathway (AID 914; active means well fitted activation curve with a large enough effect in the signal ratio, with a control signal flat, not every such curve was filed as active; the % refers to the signal ratio; further: % of control where 0% means no effect). The following applies: ME-180 (cervical carcinoma) HRE-bla reporter, beta-lactamase ratio, CoCl2, 17 h; activation: hits give high values. The gist of the method:
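Positive modulation of EC50 CoCl2-induced hypoxia response element signaling is measured in ME-180 cells with a beta-lactamase reporter. Compounds are titrated, incubation runs 17 hours, and %Activity derives from the blue/green ratio.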

For assay [15], the target named is Cytochrome P450 2C19 (Homo sapiens) (UniProt P33261). The assay is described as follows: qHTS Assay for Inhibitors and Substrates of Cytochrome P450 2C19 (AID 899). Further: potency means the concentration at half of the fitted maximal effect; nearly all actives have a fitted effect of over 60% in size. The following applies: recombinant CYP2C19, luciferin-H EGE luminescence; series mostly up to 57.1 µM. The gist of the method:
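Reactions contain 5nM enzyme, 10uM Luciferin-H EGE (KM) and 50mM KPO4; compound preincubates 10 min at 37C, NADPH regeneration starts turnover for 60 min. Luminescence after detection reagent gives activity.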

Assay [16] concerns the target Cytochrome P450 3A4 (Homo sapiens) (UniProt P08684). The assay is described as follows: qHTS Assay for Inhibitors and Substrates of Cytochrome P450 3A4 (AID 884). Further: potency means the concentration at half of the fitted maximal effect; nearly all actives have a fitted effect of over 50% in size. The following applies: recombinant CYP3A4, Luciferin-PPXE luminescence; series mostly up to 57.1 µM. The gist of the method: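 Luminescent readout of luciferin produced by CYP3A4 (20 nM) dealkylation of Luciferin-PPXE, 25 uM (its KM). NADPH-driven reaction ran 60 min at RT after 10 min compound preincubation; data scaled to 57 uM ketoconazole as 100% inhibition.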

Assay [17] shares this target. Briefly: qHTS Assay for Activators of Cytochrome P450 3A4 (AID 885). Further: nearly all actives have a fitted effect of over 65% in size. The following applies: recombinant CYP3A4, Luciferin-PPXE luminescence, 60 min; series mostly up to 57.1 µM. In short, it runs like this: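 Luminescent readout of luciferin formed from 25 uM Luciferin-PPXE (KM level) by 20 nM CYP3A4 in 200 mM KPO4, with 60 min NADPH-driven reaction at room temperature after 10 min compound exposure. Ketoconazole (57 uM) defined 100% inhibition.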

Values without a mark were called inactive. Records with an inconclusive call do not appear. Activity calls are given as the source filed them. Unless noted, the call rests on the fitted dose curve; in most records, active means well fitted curve in the direction sought with a large enough effect; inconclusive means small, poorly fitted or top-dose-only effect, or another doubt; inactive means no such curve, though single readings can be large; an effect the other way counts as inactive or inconclusive.

Chain of Cytochrome P450 3A4 (Homo sapiens) (P08684 whole entry, looked up): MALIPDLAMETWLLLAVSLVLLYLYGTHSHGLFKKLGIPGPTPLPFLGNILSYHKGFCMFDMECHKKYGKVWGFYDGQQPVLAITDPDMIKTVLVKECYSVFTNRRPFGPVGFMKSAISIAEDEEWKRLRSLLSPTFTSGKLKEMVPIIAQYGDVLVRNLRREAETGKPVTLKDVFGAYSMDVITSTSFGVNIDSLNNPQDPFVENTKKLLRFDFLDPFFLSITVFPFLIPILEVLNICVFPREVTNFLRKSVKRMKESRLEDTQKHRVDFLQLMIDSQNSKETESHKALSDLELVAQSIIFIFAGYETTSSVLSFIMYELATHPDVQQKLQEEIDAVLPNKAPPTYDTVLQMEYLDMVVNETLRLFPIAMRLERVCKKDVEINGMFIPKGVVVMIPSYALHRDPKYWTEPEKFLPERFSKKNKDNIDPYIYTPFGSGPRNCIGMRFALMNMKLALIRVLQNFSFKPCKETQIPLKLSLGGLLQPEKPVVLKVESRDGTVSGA
Chain of 3',5'-cyclic-AMP phosphodiesterase 4B (Homo sapiens) (Q07343 whole entry, looked up): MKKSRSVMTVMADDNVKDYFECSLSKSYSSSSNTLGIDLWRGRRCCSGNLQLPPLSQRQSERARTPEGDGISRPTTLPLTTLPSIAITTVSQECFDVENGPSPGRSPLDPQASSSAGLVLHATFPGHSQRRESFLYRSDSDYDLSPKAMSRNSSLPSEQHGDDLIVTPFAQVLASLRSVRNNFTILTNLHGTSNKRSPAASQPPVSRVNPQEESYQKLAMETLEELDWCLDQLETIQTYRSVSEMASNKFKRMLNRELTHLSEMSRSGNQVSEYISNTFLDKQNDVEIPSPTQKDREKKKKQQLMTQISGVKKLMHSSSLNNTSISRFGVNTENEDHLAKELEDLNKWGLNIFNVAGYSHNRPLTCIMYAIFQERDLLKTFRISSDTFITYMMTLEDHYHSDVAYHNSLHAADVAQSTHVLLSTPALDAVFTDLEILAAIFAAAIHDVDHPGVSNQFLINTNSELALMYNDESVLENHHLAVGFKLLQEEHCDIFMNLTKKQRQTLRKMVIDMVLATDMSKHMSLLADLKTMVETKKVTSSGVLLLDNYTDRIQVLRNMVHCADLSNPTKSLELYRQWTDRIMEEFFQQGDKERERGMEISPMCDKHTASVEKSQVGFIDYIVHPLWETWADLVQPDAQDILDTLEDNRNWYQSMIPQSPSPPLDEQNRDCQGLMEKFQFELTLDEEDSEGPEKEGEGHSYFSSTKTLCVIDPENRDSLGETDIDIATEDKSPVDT
Chain of Cytochrome P450 1A2 (Homo sapiens) (P05177 whole entry, looked up): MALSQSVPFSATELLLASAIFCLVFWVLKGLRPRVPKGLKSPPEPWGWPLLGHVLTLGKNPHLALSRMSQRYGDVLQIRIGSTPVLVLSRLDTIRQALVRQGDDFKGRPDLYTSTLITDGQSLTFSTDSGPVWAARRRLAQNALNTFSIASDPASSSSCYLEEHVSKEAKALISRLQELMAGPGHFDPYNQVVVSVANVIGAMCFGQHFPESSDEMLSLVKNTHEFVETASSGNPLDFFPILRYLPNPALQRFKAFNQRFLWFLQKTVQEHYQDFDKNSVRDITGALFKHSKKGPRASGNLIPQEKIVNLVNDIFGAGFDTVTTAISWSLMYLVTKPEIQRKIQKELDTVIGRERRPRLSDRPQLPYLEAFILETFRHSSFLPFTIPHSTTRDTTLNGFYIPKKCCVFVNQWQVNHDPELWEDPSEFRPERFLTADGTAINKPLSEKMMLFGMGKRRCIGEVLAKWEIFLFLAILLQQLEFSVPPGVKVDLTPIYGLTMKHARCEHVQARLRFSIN
Chain of Lysosomal acid glucosylceramidase (Homo sapiens) (P04062 whole entry, looked up): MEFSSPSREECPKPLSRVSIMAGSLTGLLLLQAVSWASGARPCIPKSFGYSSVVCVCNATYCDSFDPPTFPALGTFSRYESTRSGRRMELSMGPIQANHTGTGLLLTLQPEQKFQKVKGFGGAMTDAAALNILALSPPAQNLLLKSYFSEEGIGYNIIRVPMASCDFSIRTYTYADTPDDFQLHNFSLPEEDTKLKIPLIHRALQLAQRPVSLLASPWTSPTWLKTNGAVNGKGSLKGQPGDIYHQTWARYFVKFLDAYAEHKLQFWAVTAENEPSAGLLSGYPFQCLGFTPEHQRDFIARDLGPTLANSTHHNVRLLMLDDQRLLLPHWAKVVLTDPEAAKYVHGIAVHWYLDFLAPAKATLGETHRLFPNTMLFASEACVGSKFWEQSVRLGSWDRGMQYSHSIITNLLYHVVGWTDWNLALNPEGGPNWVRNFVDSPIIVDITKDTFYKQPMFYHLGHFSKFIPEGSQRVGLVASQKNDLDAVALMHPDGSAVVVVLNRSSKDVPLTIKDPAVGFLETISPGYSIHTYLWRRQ
Chain of Dual specificity protein kinase CLK4 (Homo sapiens) (Q9HAZ1 whole entry, looked up): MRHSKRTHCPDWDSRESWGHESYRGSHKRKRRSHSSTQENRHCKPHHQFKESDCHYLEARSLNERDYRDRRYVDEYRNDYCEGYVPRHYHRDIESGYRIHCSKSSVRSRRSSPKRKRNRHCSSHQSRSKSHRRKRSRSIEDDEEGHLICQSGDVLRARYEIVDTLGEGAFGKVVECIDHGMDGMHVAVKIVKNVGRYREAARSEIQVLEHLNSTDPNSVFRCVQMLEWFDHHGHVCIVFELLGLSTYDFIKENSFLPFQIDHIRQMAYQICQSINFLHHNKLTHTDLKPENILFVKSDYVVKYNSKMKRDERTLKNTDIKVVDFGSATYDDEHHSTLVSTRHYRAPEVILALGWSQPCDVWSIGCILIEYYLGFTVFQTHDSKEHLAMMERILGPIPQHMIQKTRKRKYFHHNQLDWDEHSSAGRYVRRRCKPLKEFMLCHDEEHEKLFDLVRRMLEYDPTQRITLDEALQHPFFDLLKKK
Chain of Ubiquitin carboxyl-terminal hydrolase 1 (Homo sapiens) (O94782 whole entry, looked up): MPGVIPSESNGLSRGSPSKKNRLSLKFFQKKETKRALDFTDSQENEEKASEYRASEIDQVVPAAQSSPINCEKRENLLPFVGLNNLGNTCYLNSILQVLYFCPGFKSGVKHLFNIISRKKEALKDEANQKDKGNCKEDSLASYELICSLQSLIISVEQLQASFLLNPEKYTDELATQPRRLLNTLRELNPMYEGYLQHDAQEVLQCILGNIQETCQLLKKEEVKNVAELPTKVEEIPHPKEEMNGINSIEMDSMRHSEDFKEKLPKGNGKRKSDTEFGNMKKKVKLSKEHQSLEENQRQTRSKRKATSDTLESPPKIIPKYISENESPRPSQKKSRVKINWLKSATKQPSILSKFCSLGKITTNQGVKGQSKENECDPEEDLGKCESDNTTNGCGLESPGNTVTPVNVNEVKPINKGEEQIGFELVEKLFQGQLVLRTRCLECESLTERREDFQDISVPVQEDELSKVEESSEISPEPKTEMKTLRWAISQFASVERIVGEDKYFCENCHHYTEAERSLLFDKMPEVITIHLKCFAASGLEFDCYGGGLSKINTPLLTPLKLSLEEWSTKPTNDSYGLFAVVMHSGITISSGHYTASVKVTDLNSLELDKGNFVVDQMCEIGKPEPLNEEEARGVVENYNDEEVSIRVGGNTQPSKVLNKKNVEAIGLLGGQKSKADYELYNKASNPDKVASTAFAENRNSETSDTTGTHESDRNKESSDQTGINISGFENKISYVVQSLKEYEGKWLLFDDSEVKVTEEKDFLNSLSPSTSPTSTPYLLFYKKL
Chain of Cytochrome P450 2C19 (Homo sapiens) (P33261 whole entry, looked up): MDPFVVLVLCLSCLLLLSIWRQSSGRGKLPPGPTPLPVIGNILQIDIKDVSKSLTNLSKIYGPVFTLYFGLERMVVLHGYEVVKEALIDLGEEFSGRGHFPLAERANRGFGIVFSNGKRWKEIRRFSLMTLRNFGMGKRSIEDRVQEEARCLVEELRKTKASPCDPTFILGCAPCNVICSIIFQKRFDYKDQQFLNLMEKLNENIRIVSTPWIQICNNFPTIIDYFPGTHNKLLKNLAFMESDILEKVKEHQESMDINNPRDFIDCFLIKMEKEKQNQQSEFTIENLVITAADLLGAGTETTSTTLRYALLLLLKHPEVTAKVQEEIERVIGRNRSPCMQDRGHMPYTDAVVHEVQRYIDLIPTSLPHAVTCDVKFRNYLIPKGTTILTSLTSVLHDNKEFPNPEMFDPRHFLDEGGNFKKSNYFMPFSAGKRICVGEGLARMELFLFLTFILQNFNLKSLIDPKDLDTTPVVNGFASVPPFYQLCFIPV

For the molecule `COCCn1c(=O)c(C)nc2cnc(N3CCOCC3)nc21`, the Potency is greater than 11.4 µM in assay [1], greater than 9.22 µM in assay [5] and greater than 46 µM in assay [6]. The activity change, negative = inhibition in assay [2] was -1.95%; in [3], -1.73%. The activity, negative = inhibition in assay [4] is -12.9%. The Potency result in [7], in [8], in assay [9], in [10] and in assay [11] was “inactive” each time. For the same molecule, the outcome in assay [12] was inactive.

For `O=c1c(CCc2ccccc2)nc2cnc(N3CCOCC3)nc2n1CCc1ccccc1`, the Potency is greater than 11.4 µM in [1], 25.1 µM (active) in assay [13], greater than 9.22 µM in assay [5] and greater than 46 µM in assay [6]. In addition, the activity change, negative = inhibition in assay [2] was 0.172%; in assay [3], 6.88%. Also, the activity, negative = inhibition in assay [4] is -4.94%. Moreover, the Potency entry in assay [7], in [9], in assay [10] and in assay [11] was “inactive” each time. The activation in assay [14] was -4.33%. The result in assay [12] was inactive.

Take `CN(Cc1ccco1)c1ccnc(-c2ccccc2C(F)(F)F)n1`: the Potency in assay [1] is greater than 11.4 µM; in assay [13], 2.51 µM (active); in assay [5], greater than 46 µM; in assay [6], greater than 46 µM; in [15], 7.94 µM (active). Also, the activity change, negative = inhibition in [2] was 2.94%; in assay [3] it was -8.64%. In addition, the activity, negative = inhibition in assay [4] was -4.79%. In addition, the Potency result in assay [7], in assay [8], in [9] and in assay [10] was “inactive” in each case. Also, in assay [12], the result was inactive.

`COc1cccc(Cn2c(=O)c(-c3ccccc3)nc3cncnc32)c1`: the Potency is greater than 11.4 µM in assay [1], greater than 9.22 µM in assay [5] and greater than 46 µM in assay [6]. For the same molecule, the activity change, negative = inhibition is -16.5% in assay [2] and -5.39% in assay [3]. For the same molecule, the activity, negative = inhibition in [4] was -11.9%. Further, the Potency result in [7], in assay [8], in assay [9], in [10] and in assay [11] was “inactive” in each case. The outcome in assay [12] was inactive.

`CCNc1ncc2nc(-c3cccs3)c(=O)n(Cc3cccs3)c2n1`: the Potency was greater than 11.4 µM in assay [1]; 1.26 µM (active) in assay [13]; greater than 9.22 µM in assay [5]; greater than 46 µM in [6]; 6.31 µM (active) in assay [16]. For the same molecule, in [2], the activity change, negative = inhibition was 9.95%. Further, the Potency result in [7], in assay [17], in [9], in [10] and in assay [11] was “inactive” each time. Besides, the outcome in assay [12] was inactive.

On to `FC(F)(F)c1ccccc1-c1nccc(NCCN2CCOCC2)n1`, for which the Potency in assay [1] was greater than 11.4 µM; in assay [5] it was greater than 46 µM; in assay [6], greater than 46 µM. In addition, the activity change, negative = inhibition in assay [2] is 27.9%. In addition, in [4], the activity, negative = inhibition is -13.3%. In addition, the Potency entry in assay [7], in assay [8], in assay [17], in assay [9], in assay [10] and in [11] was “inactive” in each case. Besides, the outcome in assay [12] was inactive.

On to `COc1ccccc1CNc1cc(-c2ccc(C(=O)N(C)C)cc2)ncn1`, for which the Potency in [1] is greater than 11.4 µM; in [13] it was 7.94 µM (active); in assay [5], greater than 46 µM; in [6], greater than 46 µM; in [9], 7.08 µM (active); in assay [10], 11.2 µM (active). For the same molecule, the activity change, negative = inhibition in assay [3] was 8.83%. For the same molecule, the Potency entry in [7], in assay [17] and in [11] was “inactive” throughout. Moreover, the activation in [14] was 6.06%. The result in [12] was inactive.

The values above are taken from PubChem BioAssay (NCATS).
